Assay [1] in a line: compounds binding Alexa647 anti-His antibody – biochemical, small-molecule microarray, 635 nm fluorescence, artefact control for SMM control protein annotation, primary screen (AID 1128).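 Also: score merges feature fluorescence with signal-to-noise for each printed compound spot.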 The following applies: higher = more signal.
Assay [2] concerns Human papillomavirus type 1a E7 protein (residues 1-88). Briefly: HPV1a E7 small-molecule binders, primary screen, biochemical, small-molecule microarray, residues 1-88, 635 nm (AID 1129). The following applies: small-molecule microarray binding, fluorescence 635 nm; higher = more signal.
Assay [3] has as its target Focal adhesion kinase 1 (Homo sapiens) (UniProt Q05397). Briefly: PTK2 protein binding on printed compound slides – biochemical, small-molecule microarray, 635/667 nm fluorescence, BSA, DTT, primary screen (AID 1130).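 Also: composite of spot emission at 667 nm and signal to noise over triplicate slides.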 The following applies: 635 nm fluorescence, higher = more signal.
The subject of assay [4] is Fibrinogen (Alexa647-labelled). Briefly: Alexa647-fibrinogen binding to printed small molecules – biochemical, small-molecule microarray, 635/667 nm fluorescence, artefact control for SMM control-protein annotation, profiling panel (AID 1131).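 Also: z-score merges 667 nm fluorescence with per-spot signal-to-noise over triplicate slides.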 The following applies: fibrinogen-A647 binding fluorescence, higher = more signal.
Assay [5] deals with Follistatin (Homo sapiens) (UniProt P19883). Briefly: FST protein binding to printed compounds – biochemical, small-molecule microarray, 635/667 nm fluorescence, primary screen (AID 1132). The following applies: 635 nm fluorescence, higher = more signal.
Assay [6] concerns the target Fibroblast growth factor 2 (Homo sapiens) (UniProt P09038). The assay is described as follows: basic fibroblast growth factor binding to printed compounds – biochemical, small-molecule microarray, 635/667 nm fluorescence, primary screen (AID 1133). The following applies: FGF2, fluorescence 635/667, higher = more signal.
A short description of assay [7]: JC-1 mitochondrial potential readout, lung cancer cells – cell-based, A549, JC-1 fluorescence, basal, 24 h, 100 nL, profiling panel (AID 1138).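 Also: A549 lung adenocarcinoma cells under basal conditions with no added stimulus; test concentration not given here.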 The following applies: higher = more signal.
For assay [8], the system named is Lefty1. The assay is described as follows: Lefty1 protein binding to printed compounds – biochemical, small-molecule microarray, 635/667 nm fluorescence, primary screen (AID 1139). The following applies: fluorescence 635/667, higher = more signal.
The subject of assay [9] is wheat germ agglutinin (Triticum aestivum), Alexa647-labelled. Briefly: Alexa647-WGA lectin binding to printed small molecules – biochemical, small-molecule microarray, 635/667 nm fluorescence, artefact control for SMM control-protein annotation, profiling panel (AID 1140).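 Also: score merges 667 nm feature emission with signal to noise over triplicate slides.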 The following applies: WGA-A647 binding, 635 nm fluorescence, higher = more signal.
Assay [10] concerns the target Luciferin 4-monooxygenase (Photinus pyralis) (UniProt P08659). The assay is described as follows: inhibition of purified Photinus pyralis luciferase – biochemical, luminescence, purified enzyme, 2006 set, primary screen (AID 1141).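 Also: cell-free assay with purified firefly luciferase at 100 ng per well in PBS; test concentration not given here.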 The following applies: purified firefly luciferase, SteadyGlo luminescence, 30 min; higher = more signal, called active from +8 up or from −8 down.

For assay [11], the system named is Wnt5a (protein binding on small-molecule microarray). The assay is described as follows: small molecules binding Wnt5a protein – biophysical, small-molecule microarray, 635/667 nm fluorescence, primary screen (AID 1142).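 Also: fluorescence read at 667 nm with signal to noise per printed feature.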 The following applies: 635 nm fluorescence, higher = more signal.
Assay [12] is described as follows: ATP-based viability of Huh7 replicon cells – cell-based, CellTiter-Glo luminescence, basal, 48 h, cytotoxicity control for HCV replication inhibitor project, primary screen (AID 1143).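 Also: Huh7 hepatoma cells carrying a hepatitis C replication reporter with no stimulus; test concentration not given here.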 The following applies: higher = more signal, called active from +8 up or from −8 down.
A short description of assay [13]: Pseudomonas biofilm growth suppression – PAO1 strain, BacTiter-Glo luminescence, LB-PBS, primary screen (AID 1144). The following applies: P. aeruginosa PAO1 biofilm, 12 h, higher = more signal.
Assay [14] in a line: basal CRE-LacZ reporter activity in PC12 – cell-based, unstimulated, primary screen (AID 1145). The following applies: no forskolin, luminescence, 4.5 h, higher = more signal, called active from +8 up or from −8 down.
Assay [15] can be described thus: forskolin-driven CRE-LacZ activity in PC12 – cell-based, CRE-LacZ reporter, forskolin-stimulated, primary screen (AID 1146).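 Also: PC12 cells with 6xCRE LacZ reporter stimulated by forskolin 10 µM; beta-galactosidase reporter signal reflecting CREB driven transcription.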 The following applies: luminescence, 4.5 h, higher = more signal, called active from +8 up or from −8 down.
Assay [16] concerns the target Streptavidin (Streptomyces avidinii) (UniProt P22629). The assay is described as follows: compounds binding control protein streptavidin – biophysical, small-molecule microarray, 635/667 nm fluorescence, artefact control for SMM compound annotation, primary screen (AID 1147).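 Also: signal reflects streptavidin binding to arrayed compounds as a control protein.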 The following applies: higher = more signal.
Assay [17] can be described thus: probe aInhba binding on compound microarray – biochemical, small-molecule microarray, 635/667 nm fluorescence, primary screen (AID 1148).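 Also: score merges 667nm spot fluorescence with signal-to-noise for antibody binding to printed compounds.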 The following applies: higher = more signal.
Assay [18] addresses Torsin-1A (Homo sapiens) (UniProt O14656). The assay is described as follows: TOR1A wild-type binding on microarray – cell lysate, small-molecule microarray, lysate, 635/667 nm, primary screen (AID 1149). The following applies: COS7 hTOR1A-WT lysate, 635 nm fluorescence, higher = more signal.
The target is the same in assay [19]. Briefly: torsin A mutant lysate binding on microarrays – cell lysate, small-molecule microarray, COS7 lysate, 635/667 nm fluorescence, primary screen (AID 1150).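 Also: score pools 667 nm emission and signal to noise measuring lysate protein binding.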 The following applies: COS7 hTOR1A mutant lysate, 635 nm fluorescence, higher = more signal.
Assay [20] has as its system Sonic hedgehog protein (Shh). Briefly: Sonic hedgehog microarray binding compounds – biochemical, small-molecule microarray, 635/667 nm fluorescence, primary screen (AID 1151).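 Also: Shh protein binding to compounds spotted on small-molecule microarray slides; score combines spot fluorescence intensity with signal-to-noise across triplicate slides.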 The following applies: 635 nm fluorescence, higher = more signal.

Molecules are shown by their SMILES. Calls of active or inactive are those of the source. Unless noted, no rule for the calls is given here.

Our source for the composite z-score and z-score values is PubChem BioAssay.

Chain of Streptavidin (Streptomyces avidinii) (P22629 whole entry, looked up): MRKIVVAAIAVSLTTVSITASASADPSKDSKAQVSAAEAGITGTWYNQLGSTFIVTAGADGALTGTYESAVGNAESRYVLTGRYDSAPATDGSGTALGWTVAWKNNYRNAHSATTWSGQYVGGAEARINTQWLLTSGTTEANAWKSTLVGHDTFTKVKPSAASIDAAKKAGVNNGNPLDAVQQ
Chain of Fibroblast growth factor 2 (Homo sapiens) (P09038 whole entry, looked up): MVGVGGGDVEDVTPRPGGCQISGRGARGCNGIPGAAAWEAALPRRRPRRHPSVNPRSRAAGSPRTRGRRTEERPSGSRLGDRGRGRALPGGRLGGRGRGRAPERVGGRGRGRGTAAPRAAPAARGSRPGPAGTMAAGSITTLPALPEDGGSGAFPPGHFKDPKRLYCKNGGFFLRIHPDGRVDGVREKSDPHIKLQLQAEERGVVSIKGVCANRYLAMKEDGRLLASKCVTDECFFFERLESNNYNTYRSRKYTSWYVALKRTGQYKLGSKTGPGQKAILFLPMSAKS
Chain of Luciferin 4-monooxygenase (Photinus pyralis) (P08659 whole entry, looked up): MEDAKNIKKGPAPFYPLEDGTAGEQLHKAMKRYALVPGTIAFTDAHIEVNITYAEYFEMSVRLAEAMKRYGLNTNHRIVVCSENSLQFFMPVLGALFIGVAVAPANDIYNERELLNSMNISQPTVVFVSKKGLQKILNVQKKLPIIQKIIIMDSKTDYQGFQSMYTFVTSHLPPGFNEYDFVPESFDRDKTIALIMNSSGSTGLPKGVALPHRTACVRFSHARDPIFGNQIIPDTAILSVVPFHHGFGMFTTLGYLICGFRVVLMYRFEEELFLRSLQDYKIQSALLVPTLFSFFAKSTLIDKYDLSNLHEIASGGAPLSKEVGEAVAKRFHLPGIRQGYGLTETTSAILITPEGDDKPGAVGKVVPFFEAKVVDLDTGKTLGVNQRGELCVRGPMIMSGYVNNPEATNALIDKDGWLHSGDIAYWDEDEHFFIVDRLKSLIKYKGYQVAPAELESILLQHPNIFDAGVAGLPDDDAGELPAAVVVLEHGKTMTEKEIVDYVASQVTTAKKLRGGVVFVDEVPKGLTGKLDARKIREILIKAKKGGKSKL
Chain of Follistatin (Homo sapiens) (P19883 whole entry, looked up): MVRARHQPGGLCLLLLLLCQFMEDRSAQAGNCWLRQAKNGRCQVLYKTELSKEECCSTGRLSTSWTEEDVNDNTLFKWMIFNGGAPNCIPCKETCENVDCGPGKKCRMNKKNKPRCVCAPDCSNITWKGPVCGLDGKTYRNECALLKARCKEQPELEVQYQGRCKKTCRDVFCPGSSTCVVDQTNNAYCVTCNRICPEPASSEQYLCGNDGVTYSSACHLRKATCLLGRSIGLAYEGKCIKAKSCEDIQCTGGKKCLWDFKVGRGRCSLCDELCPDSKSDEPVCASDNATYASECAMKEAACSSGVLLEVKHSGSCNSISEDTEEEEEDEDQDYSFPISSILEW
Chain of Torsin-1A (Homo sapiens) (O14656 whole entry, looked up): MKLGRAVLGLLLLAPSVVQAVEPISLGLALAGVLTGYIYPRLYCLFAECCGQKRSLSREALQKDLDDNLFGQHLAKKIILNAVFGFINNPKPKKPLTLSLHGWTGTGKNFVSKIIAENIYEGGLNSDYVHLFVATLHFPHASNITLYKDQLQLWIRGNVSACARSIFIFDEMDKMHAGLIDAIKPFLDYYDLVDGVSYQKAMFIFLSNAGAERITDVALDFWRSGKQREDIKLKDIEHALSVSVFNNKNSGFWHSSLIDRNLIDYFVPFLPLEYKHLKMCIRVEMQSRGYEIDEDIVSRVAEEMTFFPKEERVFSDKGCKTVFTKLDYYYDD
Chain of Focal adhesion kinase 1 (Homo sapiens) (Q05397 whole entry, looked up): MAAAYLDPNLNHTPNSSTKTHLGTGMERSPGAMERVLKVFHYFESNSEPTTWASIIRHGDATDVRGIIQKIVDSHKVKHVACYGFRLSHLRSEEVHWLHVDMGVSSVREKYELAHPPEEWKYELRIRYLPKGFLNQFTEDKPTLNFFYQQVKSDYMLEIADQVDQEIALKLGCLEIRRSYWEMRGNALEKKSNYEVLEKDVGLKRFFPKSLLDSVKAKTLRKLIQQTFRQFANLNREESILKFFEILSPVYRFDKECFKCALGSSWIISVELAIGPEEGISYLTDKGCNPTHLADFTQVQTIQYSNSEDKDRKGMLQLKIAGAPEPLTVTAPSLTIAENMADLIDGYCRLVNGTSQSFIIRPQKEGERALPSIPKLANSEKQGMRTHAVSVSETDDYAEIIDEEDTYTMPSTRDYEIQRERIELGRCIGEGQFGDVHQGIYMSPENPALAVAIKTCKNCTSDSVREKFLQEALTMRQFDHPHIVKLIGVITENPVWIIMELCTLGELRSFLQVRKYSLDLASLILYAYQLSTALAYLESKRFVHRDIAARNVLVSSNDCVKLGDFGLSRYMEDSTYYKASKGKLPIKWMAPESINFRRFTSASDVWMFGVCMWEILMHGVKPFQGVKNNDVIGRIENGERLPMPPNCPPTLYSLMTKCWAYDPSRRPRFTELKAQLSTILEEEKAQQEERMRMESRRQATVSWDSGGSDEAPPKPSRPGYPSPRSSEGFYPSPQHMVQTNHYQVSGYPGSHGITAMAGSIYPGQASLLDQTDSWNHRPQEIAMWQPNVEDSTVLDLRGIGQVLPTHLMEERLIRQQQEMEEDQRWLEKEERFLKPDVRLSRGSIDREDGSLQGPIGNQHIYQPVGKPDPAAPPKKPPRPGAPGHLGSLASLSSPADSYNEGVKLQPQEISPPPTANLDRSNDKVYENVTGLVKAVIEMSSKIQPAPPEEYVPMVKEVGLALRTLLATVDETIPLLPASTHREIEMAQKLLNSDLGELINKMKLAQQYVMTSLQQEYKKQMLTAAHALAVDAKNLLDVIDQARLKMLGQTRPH

Turning to `O=C1NC(=O)C2C1C=CC(C(O)c1ccccn1)N2Nc1ccc(Cl)cc1Cl` (stereo not given), the composite z-score in assay [1] was 0.713; in assay [2], 0.676; in assay [3], 0.473; in [4] it was 0.717; in [5] it was 0.101; in [6] it was 0.0367. The composite z-score was 0.181 in [8]; 1.11 in assay [9]; 0.0314 in [11]; 1.16 in [16]; -0.101 in assay [17]; -0.117 in assay [18]. The composite z-score was 0.175 in [19] and -0.517 in [20]. For the same compound, the z-score is 1.07 in [7]; 0.237 (inactive) in assay [10]; 0.203 (inactive) in assay [12]; -0.595 (inactive) in assay [13]; 0.0535 (inactive) in assay [14]; -0.0259 (inactive) in [15].

`CO[C@H]1O[C@H](CO)[C@@H](OC(=O)c2ccc(Br)cc2)[C@@H]2OC(=O)[C@H](Cc3ccccc3)C/C=C/C[C@@H](Cc3ccccc3)C(=O)O[C@@H]12`: the composite z-score was 0.478 in assay [1]; 0.817 in assay [2]; 0.703 in assay [3]; 0.135 in assay [4]; 0.84 in [5]; 1.37 in assay [6]. In addition, the composite z-score in assay [8] was 0.416; in [9], -0.0716; in [11], 0.293; in assay [16], 0.088; in [17], -0.263; in assay [18], -0.295. Besides, the composite z-score in assay [19] was -0.0307; in assay [20] it was 0.984. Moreover, the z-score in assay [7] is 0.0305; in assay [10], 0.659 (inactive); in assay [12], -3.95 (inactive); in [13] it was -1.16 (inactive); in assay [14] it was -0.0017 (inactive); in [15], -0.175 (inactive).

With `COCC1C2CC[C@H]3C(OCc4ccc(OC)cc4)OC[C@]4(C)[C@H]3C2=C(CN4C(=O)OC(C)(C)C)[C@H](C)C1COC` (stereo not given in full), the composite z-score in [1] was 0.565; in [2], 1.2; in assay [3], 2.09; in assay [4] it was 1.02; in [5] it was 0.916; in assay [6], 0.0753. Further, the composite z-score in assay [8] was 0.757; in assay [9] it was 0.819; in assay [11], 0.261; in assay [16] it was 2.08; in assay [17], -0.321; in assay [18], 0.187. For the same compound, the results for the composite z-score in [19] and in assay [20] were 0.255 and 0.298, respectively. Further, the z-score is 2.48 in assay [7]; -0.503 (inactive) in assay [10]; -2.88 (inactive) in assay [12]; 0.413 (inactive) in [13]; -0.185 (inactive) in assay [14]; -0.0287 (inactive) in assay [15].

In the case of `Cc1ccccc1C(O)C1C=CC2C(=O)NC(=O)C2N1Nc1ccc(Cl)cc1Cl` (stereo not given), the composite z-score in [1] is 0.817; in assay [2], 1.18; in [3] it was 0.276; in [4], 0.866; in [5] it was 0.802; in [6], -0.344. In addition, the composite z-score is 0.518 in assay [8]; 0.951 in assay [9]; -0.0864 in assay [11]; 0.878 in [16]; 0.319 in [17]; -0.192 in [18]. Moreover, the composite z-score in [19] is 0.244; in assay [20], -0.232. For the same compound, the z-score in [7] is -1.06; in assay [10] it was -1.08 (inactive); in assay [12], -0.702 (inactive); in assay [13], -0.274 (inactive); in [14], 1.01 (inactive); in [15] it was -0.569 (inactive).

`CN1C(=O)[C@@]2(Cc3ccccc3)N=C(c3ccc(OCCCO)cc3)O[C@H]2c2ccccc21`: the composite z-score in assay [1] came out at 1.32; in [2], 1.22; in [3], 0.241; in [4], 0.619; in assay [5], 1.48; in [6] it was 1.25. Besides, the composite z-score in assay [8] came to 0.941; in assay [9], 0.3; in assay [11] it was 0.634; in [16], 0.0831; in assay [17], 0.382; in assay [18], 0.266. For the same compound, the composite z-score in assay [19] is -0.0779; in [20] it was 1.45. Moreover, the z-score in [7] is 0.558; in [10] it was -6.41 (inactive); in assay [12], -4.44 (inactive); in [13], -0.458 (inactive); in assay [14] it was 1.04 (inactive); in [15] it was -1.67 (inactive).
